Bioassay records as filed in PubChem BioAssay.
Shown are actives, neighbours in structure and some others; about 3.9% of the full set was active somewhere.
ATXN2 expr inh = Primary qHTS for Inhibitors of ATXN expression | AID 1745845, 2022 | HEK-293 ATXN2-luciferase reporter, luminescence, 24 h | Potency, µM (series often up to 57 µM), for the others: at the highest dose activity change, negative = inhibition, most hits filed as inhibitors | actives 0.72% (n = 360,000); also: % is scaled to controls: 0 for no effect and ±100 for the full control effect; nearly all actives have a fitted effect of over 55% in size
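ATXN2-luciferase reporter cells (luciferase flanked by upstream and downstream ATXN2 gene portions) were treated 24 h at 37 °C with compounds at up to 57 uM. SteadyGlo luminescence gave expression; GF-AFC fluorescence gave viability.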
ATXN viability = Viability Counterscreen for Primary qHTS for Inhibitors of ATXN expression; S2 cells (HEK-293 line with an ATXN2-luciferase reporter) viability, CellTiter-Fluor protease fluorescence, 24 h; Potency, µM (series often up to 56.7 µM), actives largely listed as cytotoxic; actives 0.49% (n = 400,000); also: nearly all actives have a fitted effect of over 40% in size
HT1080-NT tox = qHTS for induction of synthetic lethality in tumor cells producing 2HG: qHTS for the HT-1080-NT fibrosarcoma cell line; actives 1.6% (n = 360,000); HT-1080-NT fibrosarcoma viability, CellTiter-Glo ATP luminescence, 48 h; Potency, µM (titrated, usually from 46.1 µM), for the others: top-dose activity, negative = less viability, hits mostly cytotoxic;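 also: NT is the 2HG producing partner of a matched IDH1 knockdown line; 0% = DMSO-treated cells and -100% = media-only wells without cells; nearly all actives have a fitted effect of over 55% in size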
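Compounds were tested in concentration-response format on HT-1080-NT cells for 48 hours at 37 degrees C. Cell viability came from CellTiter-Glo luminescence; curves were classified by r2, response magnitude and activity.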
TGFb inhibitor = qHTS for Inhibitors of TGF-b; HepG2 CAGA-GFP TGF-b/SMAD3 reporter, GFP fluorescence, 18 h; TGF-beta stimulated, 500 pg/mL final; Potency, µM (doses to about 46.1 µM), without a hit: at the highest dose activity, negative = inhibition, most hits filed as inhibitors; AID 588855, 2011; actives 1.2% (n = 410,000); also: % is scaled to controls: 0 for no effect and ±100 for the full control effect; nearly all actives have a fitted effect of over 65% in size
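First, reporter cells (HEPG2 CAGA-GFP) rested 2 h at 37 degrees C. Next, compounds were pinned in and TGF-beta added to 500 pg/mL final. After 18 h, GFP was imaged per cell and summed per well.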
HT1080 IDH1KD tx = qHTS for induction of synthetic lethality in tumor cells producing 2HG: qHTS for the HT-1080-IDH1KD cell line; HT-1080 IDH1 knockdown viability, ATP luminescence, 48 h; AID 686971, 2013; actives 2% (n = 360,000); Potency, µM (titrated, usually from 46.1 µM), without a hit: at the highest dose activity, negative = toxicity, hits mostly cytotoxic;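 also: 0% = DMSO wells and -100% = cell-free medium wells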
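Luminescent ATP read-out (CellTiter-Glo, 10 min at room temperature) after 48 h compound exposure at 37 °C gave viability of IDH1-knockdown HT-1080 cells. Activity was normalised to DMSO and cell-free wells, then fitted as concentration-response curves.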
HepG2 tox = qHTS for Inhibitors of TGF-b: Cytotox Counterscreen. HepG2 CAGA-GFP viability, ATP luminescence, 18 h. Potency, µM (doses to about 46.1 µM), for inactives: at the highest dose activity change, negative = cytotoxicity, usual class: cytotoxic. actives 0.76% (n = 410,000). AID 588856, 2011
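HepG2 CAGA-GFP cells (1000/well, DMEM with 1% FBS) received compound, then TGF-beta at 500 pg/mL final, and were incubated 18 hours at 37 degrees C. Viability was read by CellTiter-Glo luminescence. Media-only wells were set as complete cell-killing and DMSO as no toxicity.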
* hit, by the source's call; i = inactive; ? = inconclusive; / = no result shown; ! = a repeat was not active; [ ] = another dose, or the depositor's remark. Calls follow the shape of the dose curve; as a rule, active = well fitted curve in the direction sought with a large enough effect; inconclusive = small, poorly fitted or top-dose-only effect, or another doubt; inactive = no such curve, though single readings can be large; an effect the other way counts as inactive or inconclusive. Potency is read from the fitted curve at half-maximal effect.

SMILES	ATXN2 expr inh	ATXN viability	HT1080-NT tox	TGFb inhibitor	HT1080 IDH1KD tx	HepG2 tox
COC(=O)c1cc(CNC(=O)c2ccc(N(C)C)cc2)cc(NC(=O)c2ccccc2Cl)c1	/	i	/	/	/	/
CCCCc1oc2ccccc2c1C(=O)c1cc(I)c(OCCN(CC)CC)c(I)c1	28µM*!	/	?	21%	?	-35%
C=CCn1c(=O)/c(=C/c2ccc(Cl)cc2)s/c1=C(/C#N)c1nnc2n1CCCCC2	22µM*	18µM*	0%	-9%	9%	-17%
NC(=O)c1cccc(-c2ccnc3c2CC(C(=O)NCc2ccco2)O3)c1 (configuration not stated)	10%	i	?	9%	4.1µM*	2%
COc1cccc(C(=O)Nc2ccc(N3CCN(C(=O)c4cccs4)CC3)cc2)c1	-35%	i	?	?	2.6µM*	-19%
COc1cc(NC(=O)Cn2nnnc2-c2ccccc2F)cc(OC)c1OC	/	/	/	-20%	/	-9%
O=C1CC(c2ccc(O)cc2)Oc2cc(O)cc(O)c21 (configuration not stated)	23%	i	-11%	12%	13%	0%
CCCCc1c(-c2ccccc2OC)ncn1CCc1ccccc1	?	?	18µM*	/	21µM*	/
Cc1ccc(OCC(=O)N2CCN(c3nnc(-c4ccc(C)cc4)c4ccccc34)CC2)cc1	28µM*	?	14µM*	?	?	-28%
c1ccc2cc(CNCc3cccc4ccccc34)ccc2c1	2%	i	?	?	23µM*	-30%
CCN(C(=O)c1cc2cc3ccc(OC)cc3nc2o1)c1cccc(C)c1	?	?	/	-2%	/	-23%
Cc1ccc(N2C(=O)c3[nH]nc(-c4ccc(Cl)cc4)c3C2c2ccc(F)cc2)cc1 (configuration not stated)	?	/	/	?	/	11µM*
COc1ccc(S(=O)(=O)N2c3cc(Cl)ccc3Oc3nc4ccccc4nc32)cc1	0%	i	?	-24%	0.92µM*	-45%
CCN1C(=O)c2ccccc2S(=O)(=O)c2ccc(C(=O)NCc3ccccc3)cc21	6%	i	/	-6%	/	0%
CCN(CC(=O)Nc1ccccc1OC)CC(=O)Nc1ccccc1-c1ccccc1	-29%	i	15µM*	?	7.3µM*	3%
Cc1[nH]n(-c2ccccc2)c(=O)c1C=Nc1cnc2ccccc2c1	9%	i	1%	-22%	5%	-46%
CCC1(c2ccccc2)CN(C)C1=O (configuration not stated)	/	i	1%	16%	-1%	-9%
Cc1[nH]nc2c1C(c1ccco1)C(C#N)=C(N)O2 (configuration not stated)	8%	i	-2%	-10%	-1%	-9%
COc1ccc(C(=O)NC(c2ccccc2Cl)c2cc(Cl)c3cccnc3c2O)cc1 (configuration not stated)	/	/	/	10µM*	/	11µM*
Nc1cc(C(F)(F)F)ccc1S	-18%	i	/	/	/	/
COc1cc(/C=N/NC(=O)c2cccc(N3CCCC3=O)c2)ccc1O	42%	i	22%	6%	19%	8%
CCCCC(=O)Nc1cccc(-c2nc3ccccc3s2)c1	-7%	?	/	?	/	-43%
